High-throughput results: PubChem, several laboratories
Measles CPE = protection of cells from measles virus | Measles virus-infected cells, CPE protection, absorbance | protection (pct of control), % at 4 µM | 1.5% of 140,000 active; in the data active means protection mostly above about 24%, no sharp cut-off; inactive means mostly below about 26%
sEH inh = soluble epoxide hydrolase (human) inhibition. inhibition, % at 2 µM. 0.34% of 91,000 active. recombinant human sEH enzymatic activity assay. P34913; in the data active means inhibition above about 80%
Target sequence (P34913 whole entry, looked up): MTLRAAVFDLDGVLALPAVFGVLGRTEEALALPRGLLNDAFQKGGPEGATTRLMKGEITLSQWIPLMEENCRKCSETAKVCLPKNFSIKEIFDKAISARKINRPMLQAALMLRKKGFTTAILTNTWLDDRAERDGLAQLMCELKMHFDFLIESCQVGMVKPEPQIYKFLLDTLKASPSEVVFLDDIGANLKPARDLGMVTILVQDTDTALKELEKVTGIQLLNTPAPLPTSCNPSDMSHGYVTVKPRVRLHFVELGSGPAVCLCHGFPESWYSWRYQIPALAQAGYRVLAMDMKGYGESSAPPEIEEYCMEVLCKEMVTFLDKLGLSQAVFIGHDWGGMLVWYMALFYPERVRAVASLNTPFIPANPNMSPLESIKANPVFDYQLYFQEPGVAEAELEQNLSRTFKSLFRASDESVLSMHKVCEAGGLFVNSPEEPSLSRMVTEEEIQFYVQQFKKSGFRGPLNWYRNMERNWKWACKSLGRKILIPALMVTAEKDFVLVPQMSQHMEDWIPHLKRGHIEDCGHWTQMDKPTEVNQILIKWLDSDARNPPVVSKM
F-actin modifier = modifiers of cytoskeleton assembly. HUVEC TNFa F-actin phalloidin imaging, high content. inhibition, % at 2 µM. 0.18% of 91,000 active. AID 836;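 active means inhibition above the batch mean plus 3 SD and confirmed as a hit by visual image inspection, cut at about 30% in these data, passing the limit was not always enough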
Calb biofilm kill = kills Candida albicans biofilms; AID 834; 0.14% of 85,000 active; C. albicans biofilm + clotrimazole, Alamar Blue; inhibition, % at 6 µM;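 active means inhibition above 20%; inactive means inhibition below 20%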;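 further: preformed 24 hr biofilms exposed to compound for 48 hr; 0% = biofilm without compound and 100% = blank killed by clotrimazole plus chlorhexidine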
sEH activator = activators of human soluble epoxide hydrolase. 0.04% of 91,000 active. activation, % at 2 µM. P34913. AID 717. purified human sEH enzymatic activity, activator screen; in the data active means activation above about 37%
* = called active by the depositor; nt = not tested or not shown. An excerpt weighted towards active compounds, which were near 1.9% of everything screened.

SMILES | Measles CPE | sEH inh | F-actin modifier | Calb biofilm kill | sEH activator
O=C(Nc1ccc(Cl)c(Cl)c1)Oc1ccc(NC(=O)c2ccco2)cc1 | 9 | 24 | 7 | nt | -24
CC(=O)N1c2ccccc2N(Cc2ccc(C)cc2C)C(=O)C1(C)C | 8 | 3 | -15 | 5 | 1
O=C(NC(Cc1c[nH]c2ccccc12)C(=O)Nc1ccc(OC(F)(F)F)cc1)c1cccs1 (stereo unspecified) | 52* | nt | nt | nt | nt
Cc1ccc(CNC(=O)C(Cc2ccccc2)NS(=O)(=O)c2ccc(Br)s2)cc1 (stereo unspecified) | 9 | nt | nt | nt | nt
Cc1nc2c3ccccc3[nH]c(=O)n2n1 | 68* | 5 | -27 | 8 | -5
COc1ccc(C(=O)CSc2ncn[nH]2)cc1OC | 48* | 12 | -8 | 6 | -12
COc1cc(/C(C)=N\NC(N)=S)cc(OC)c1OC | 35* | nt | nt | nt | nt
NC(=O)NC(CC(=O)OCC(=O)NC(=O)NCc1ccco1)c1ccc(Cl)cc1 (stereo unspecified) | 2 | nt | 18 | 8 | nt
CCN(CC)S(=O)(=O)c1cccc(C(=O)N[C@H](C(=O)O)C(C)C)c1 | 18 | 5 | 4 | 4 | -10
O=C(NCC(c1cccs1)N1CCOCC1)c1ccc(Br)o1 (stereo unspecified) | 2 | 10 | -6 | 8 | -12
Cc1ccc(CN2CC34C=CC(O3)C(C(=O)NCc3ccco3)C4C2=O)cc1 (stereo unspecified) | 30* | -2 | 14 | nt | 2
COc1ccccc1N(CC(=O)NCc1ccccc1)C(=O)CCC(=O)Nc1cc(C)ccn1 | 9 | -1 | 4 | 4 | 1
Cc1nn(Cc2ccccc2)c2c1C(c1cccc(Cl)c1)C(C#N)=C(N)O2 (stereo unspecified) | 23 | -8 | 1 | 4 | 6
CC(=O)N1CCN=C1SCc1ccc(Br)cc1 | 20 | 2 | 5 | 24* | -3
O=C(c1ccc(NC2=NC3CS(=O)(=O)CC3S2)cc1)N1CCN(Cc2ccccc2)CC1 (stereo unspecified) | 5 | -10 | -7 | 5 | 8
O=C(NCc1ccco1)C(c1ccccc1)N(CC1CCCO1)C(=O)Cn1nnc2ccccc21 (stereo unspecified) | 2 | -2 | nt | 8 | 3
O=S(=O)(Cc1ccccc1)N1CCc2ccccc21 | 6 | -2 | -12 | 6 | 5
FC(F)(F)c1cc(C(F)(F)F)c2ccc(Oc3ccccc3)nc2n1 | 43* | -2 | -8 | nt | 0
Cc1ccc2c(c1)C(=O)c1ccccc1CS2=O (stereo unspecified) | 7 | nt | nt | nt | nt
CCSc1nnc(NC(=O)C(C)Sc2nc3ccccc3[nH]2)s1 (stereo unspecified) | 13 | nt | nt | nt | nt
CCc1ccc(OCC(=O)NC(NC(=S)Nc2ccccc2C)C(Cl)(Cl)Cl)cc1 (stereo unspecified) | 15 | nt | nt | nt | nt
CCC1SC2=NC(C)=C(C(=O)OCC(C)C)C(/C=C/c3ccccc3OC)N2C1=O (stereo unspecified) | 7 | 4 | 4 | 3 | -4
O=C(CSc1nc2ccccc2n1-c1ccccc1)Nc1ncc(Cl)cc1Cl | 53* | nt | nt | nt | nt
CCC(C)(C)C(=O)Nc1ncc(S(=O)(=O)c2ccc([N+](=O)[O-])cc2)s1 | 53* | -8 | -1 | 8 | 11
Nc1ccc(-c2cnc(-c3ccc(N)cc3)nc2)cc1 | 69* | -8 | -15 | 9 | 9
SMILES | Measles CPE | sEH inh | F-actin modifier | Calb biofilm kill | sEH activator
Cc1ccnc(NC(=O)CCC2COc3ccccc3O2)c1 (stereo unspecified) | 41* | 9 | 9 | 5 | -7
COc1ccc(CCNC(=O)COC(=O)/C=C/c2ccc(OC)c(OC)c2)cc1 | 1 | nt | nt | nt | nt
Cc1ccc(-n2c(C)cc(C3=NNC(=NC4CC4)SC3)c2C)cc1C | 74* | nt | nt | nt | nt
CCC(C)(C)n1nnnc1CN1CCc2ccccc21 | 73* | 0 | 9 | 2 | 2
Cc1ccccc1C(=O)NC1CCN(C(=O)N2CCOCC2)CC1 | 3 | 3 | 6 | -2 | 2
O=C(CN(C(=O)C1CSC(=O)C1)c1ccccc1F)NCc1ccc2c(c1)OCO2 (stereo unspecified) | 63* | -8 | -22 | 8 | 7
c1ccc(-n2nnnc2CN2CCOCC2)cc1 | 5 | nt | nt | nt | nt
COc1ccc(NS(=O)(=O)c2cccc(C(=O)N/N=C(\C)c3ccc(-n4ccnc4)cc3)c2)cc1 | 8 | 39 | 10 | nt | -40
CCCCCn1c(Sc2ncccn2)nc2c1c(=O)[nH]c(=O)n2C | 38* | 4 | 5 | 1 | -4
Cc1ccc(NC(=O)Cc2noc3ccccc23)c(C)c1 | 21* | nt | nt | nt | nt
Nc1c(C2=NCCO2)nnn1Cc1ccccc1 | 41* | -3 | -13 | 4 | 5
CCCn1nc(C(=O)NC2CCCc3ccccc32)c2ccccc2c1=O (stereo unspecified) | 13 | nt | nt | nt | nt
